According to ChEMBL document CHEMBL2218924, “A broad activity screen in support of a chemogenomic map for kinase signalling research and drug discovery” (Biochem J, 2013):

How the values were obtained:
[1] = biological target: Tyrosine-protein kinase Lck (Homo sapiens) (UniProt P06239); details: at 10 µM
[2] = biological target: Tyrosine-protein kinase Lck (Homo sapiens) (UniProt P06239); details: at 1 µM
[3] = biological target: Tyrosine-protein kinase Lck (Homo sapiens) (UniProt P06239); details: at 10 µM; remark: listed apart in the source
[4] = biological target: Tyrosine-protein kinase Lyn (Homo sapiens) (UniProt P07948); details: at 10 µM
[5] = biological target: Mitogen-activated protein kinase 3 (Homo sapiens) (UniProt P27361); details: at 1 µM
[6] = biological target: Mitogen-activated protein kinase 3 (Homo sapiens) (UniProt P27361); details: at 10 µM
[7] = biological target: Mitogen-activated protein kinase 1 (Homo sapiens) (UniProt P28482); details: at 1 µM
[8] = biological target: MAP kinase-activated protein kinase 2 (Homo sapiens) (UniProt P49137); details: at 1 µM
[9] = biological target: Mitogen-activated protein kinase 1 (Homo sapiens) (UniProt P28482); details: at 10 µM
[10] = biological target: Tyrosine-protein kinase Lyn (Homo sapiens) (UniProt P07948); details: at 1 µM

Chain of Mitogen-activated protein kinase 3 (Homo sapiens) (P27361 whole entry): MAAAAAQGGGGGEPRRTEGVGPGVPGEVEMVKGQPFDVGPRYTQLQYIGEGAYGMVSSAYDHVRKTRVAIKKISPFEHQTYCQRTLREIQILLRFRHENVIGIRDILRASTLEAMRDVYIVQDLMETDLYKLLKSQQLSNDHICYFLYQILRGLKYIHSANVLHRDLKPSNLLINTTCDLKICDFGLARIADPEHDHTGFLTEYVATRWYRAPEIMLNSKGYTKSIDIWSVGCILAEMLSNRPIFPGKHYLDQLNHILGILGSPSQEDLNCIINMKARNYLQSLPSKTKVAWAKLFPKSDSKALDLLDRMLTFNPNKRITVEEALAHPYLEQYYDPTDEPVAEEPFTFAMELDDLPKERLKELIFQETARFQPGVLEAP
Chain of Mitogen-activated protein kinase 1 (Homo sapiens) (P28482 whole entry): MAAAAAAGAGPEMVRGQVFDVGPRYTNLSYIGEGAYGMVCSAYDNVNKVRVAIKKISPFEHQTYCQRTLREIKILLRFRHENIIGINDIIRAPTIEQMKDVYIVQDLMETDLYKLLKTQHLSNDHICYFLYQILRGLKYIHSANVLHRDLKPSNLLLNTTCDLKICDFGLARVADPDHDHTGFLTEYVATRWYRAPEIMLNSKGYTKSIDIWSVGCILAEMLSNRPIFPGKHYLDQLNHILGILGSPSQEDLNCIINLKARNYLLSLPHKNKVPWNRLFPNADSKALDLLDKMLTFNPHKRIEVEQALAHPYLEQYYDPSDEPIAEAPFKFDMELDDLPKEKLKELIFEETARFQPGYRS
Chain of Tyrosine-protein kinase Lck (Homo sapiens) (P06239 2-509 limits assumed): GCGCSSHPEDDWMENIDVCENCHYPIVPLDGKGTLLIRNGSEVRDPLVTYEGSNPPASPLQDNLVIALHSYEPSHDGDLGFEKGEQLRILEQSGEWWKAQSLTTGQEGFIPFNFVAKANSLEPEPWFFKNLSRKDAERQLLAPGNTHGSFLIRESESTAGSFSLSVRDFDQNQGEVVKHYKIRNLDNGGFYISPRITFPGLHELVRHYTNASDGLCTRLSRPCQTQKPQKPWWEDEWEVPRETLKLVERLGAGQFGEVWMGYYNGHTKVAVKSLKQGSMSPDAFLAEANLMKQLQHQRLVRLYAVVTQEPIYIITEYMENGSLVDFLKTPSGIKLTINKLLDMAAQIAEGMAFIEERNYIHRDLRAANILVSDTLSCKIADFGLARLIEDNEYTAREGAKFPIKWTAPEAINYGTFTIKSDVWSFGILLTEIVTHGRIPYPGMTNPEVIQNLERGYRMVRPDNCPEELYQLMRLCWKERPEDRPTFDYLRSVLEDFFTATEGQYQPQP
Chain of Tyrosine-protein kinase Lyn (Homo sapiens) (P07948 2-512 limits assumed): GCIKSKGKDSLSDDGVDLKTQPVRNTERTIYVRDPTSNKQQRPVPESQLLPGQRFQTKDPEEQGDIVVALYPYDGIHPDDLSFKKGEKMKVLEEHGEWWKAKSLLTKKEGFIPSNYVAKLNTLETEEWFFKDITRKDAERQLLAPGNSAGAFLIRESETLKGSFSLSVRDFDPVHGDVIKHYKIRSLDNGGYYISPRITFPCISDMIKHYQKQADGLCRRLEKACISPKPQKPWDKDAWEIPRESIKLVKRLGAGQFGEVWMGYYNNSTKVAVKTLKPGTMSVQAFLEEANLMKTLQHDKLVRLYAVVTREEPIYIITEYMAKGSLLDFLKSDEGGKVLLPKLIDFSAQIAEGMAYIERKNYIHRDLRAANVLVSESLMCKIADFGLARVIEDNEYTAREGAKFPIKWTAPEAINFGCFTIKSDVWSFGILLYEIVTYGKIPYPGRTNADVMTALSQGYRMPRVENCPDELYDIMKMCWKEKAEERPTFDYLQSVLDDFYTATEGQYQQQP
Chain of MAP kinase-activated protein kinase 2 (Homo sapiens) (P49137 whole entry, looked up): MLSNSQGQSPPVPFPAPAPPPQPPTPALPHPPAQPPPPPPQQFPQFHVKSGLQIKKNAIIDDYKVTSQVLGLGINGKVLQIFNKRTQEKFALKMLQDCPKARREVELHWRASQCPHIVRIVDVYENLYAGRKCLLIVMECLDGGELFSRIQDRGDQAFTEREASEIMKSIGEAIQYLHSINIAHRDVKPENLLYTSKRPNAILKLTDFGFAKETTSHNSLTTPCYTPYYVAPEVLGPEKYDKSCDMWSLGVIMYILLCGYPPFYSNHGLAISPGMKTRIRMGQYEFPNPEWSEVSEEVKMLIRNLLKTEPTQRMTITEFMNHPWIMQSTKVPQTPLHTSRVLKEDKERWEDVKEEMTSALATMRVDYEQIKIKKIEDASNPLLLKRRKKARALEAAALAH

| Structure (SMILES) | residual activity [1] [%] | residual activity [2] [%] | residual activity [3] [%] | residual activity [4] [%] | residual activity [5] [%] | residual activity [6] [%] | residual activity [7] [%] | residual activity [8] [%] | residual activity [9] [%] | residual activity [10] [%] |
| --- | --- | --- | --- | --- | --- | --- | --- | --- | --- | --- |
| O=c1cc(N2CCNCC2)oc2c(-c3ccccc3)cccc12 | 85 | 92 | 88 | 71 | 86 | 87 | 101 | 94 |  |  |
| O=C1NC(=O)C(c2cn(CCCn3ccnc3)c3ccccc23)=C1Nc1ccccc1 | 65 |  | 66 | 39 |  | 70 | 104 | 100 | 110 |  |
| COc1ccc2c(c1)c(C1=C(c3c[nH]c4ccccc34)C(=O)NC1=O)cn2CCCN(C)C | 25 | 65 | 27 | 13 | 104 | 82 | 114 |  |  | 63 |
| Nc1ncnc2c1c(-c1ccc(Oc3ccccc3)cc1)cn2C1CCCC1 | -1 | -3 | 2 | 1 | 76 | 66 | 106 | 82 | 93 | 0 |
| COc1ccc(CNC(=O)Nc2ncc([N+](=O)[O-])s2)cc1 | 37 | 6 | 9 |  |  |  | 120 |  | 101 |  |
| COc1cc2nccc(Oc3ccc(NC(=S)NC(=O)c4ccccc4C)cc3)c2cc1OC | -1 | 0 | 0 | 0 | 83 | 82 | 93 | 73 | 87 | 0 |
| CCN(CC)CCNC(=O)c1c(C)[nH]c(/C=C2\C(=O)Nc3ccc(Cl)cc32)c1C | 2 | 6 | -1 | 3 |  | 115 |  |  |  | 2 |
| CCCCc1c(-c2ccc(O)cc2)[nH]c2nccnc12 | 50 | 63 | 59 |  | 96 | 73 |  | 98 |  |  |
| O=C1NC(=O)C(c2c[nH]c3ccccc23)=C1c1c[nH]c2ccccc12 | 37 |  | 41 | 32 |  | 61 |  | 98 |  | 82 |
| CC(C)(C)n1nc(Cc2cccc3ccccc23)c2c(N)ncnc21 | 6 | 44 | 12 | 1 | 78 | 51 | 81 |  | 41 | 10 |
| CCCCc1c(-c2ccc(OC)cc2)[nH]c2nccnc12 | 63 | 63 | 82 | 11 |  |  | 117 | 89 | 105 | 37 |
| O=C1NC(=O)c2c1c1c3ccccc3[nH]c1n1cncc21 | 49 | 72 | 47 | 19 | 86 | 90 |  | 79 | 98 | 57 |
| O=C(c1ccccc1)c1ccc(N2CCOCC2)cc1O | 94 | 96 | 78 | 72 | 90 | 89 |  | 73 |  | 85 |
| O=C1C(Cl)=C(N2C(=O)CCC2=O)C(=O)c2ccccc21 | 99 |  | 93 | 84 | 102 | 91 |  | 69 |  | 87 |
| O=C1Nc2ccc(Cl)cc2/C1=C/c1cc(Cl)c(O)c(Cl)c1 | 53 | 74 | 51 | 23 | 76 | 70 |  | 67 |  | 81 |
| CSc1nc(-c2ccc(F)cc2)c(-c2ccnc(NC(C)c3ccccc3)c2)[nH]1 (stereo not given) | 62 |  | 37 | 29 |  |  |  | 79 |  | 52 |
| CC(C)N(CCC(=O)c1ccc2ccccc2c1)Cc1ccccc1 | 77 |  |  |  | 85 | 76 |  |  |  |  |
| O=c1cc(N2CCOCC2)oc2c1ccc1ccccc12 | 101 | 89 | 88 | 90 | 101 | 80 | 103 | 100 | 106 | 103 |
| CCCC(=O)Oc1ccc2[nH]c(C(=O)c3cc4ccccc4[nH]3)cc2c1 | 73 | 80 | 76 | 31 | 77 | 80 | 100 | 75 | 104 | 61 |

| Structure (SMILES) | residual activity [1] [%] | residual activity [2] [%] | residual activity [3] [%] | residual activity [4] [%] | residual activity [5] [%] | residual activity [6] [%] | residual activity [7] [%] | residual activity [8] [%] | residual activity [9] [%] | residual activity [10] [%] |
| --- | --- | --- | --- | --- | --- | --- | --- | --- | --- | --- |
| O=C(c1cc2cc(O)ccc2[nH]1)c1cc2cc(O)ccc2[nH]1 | 2 | 22 | 7 | -1 | 82 | 64 |  | 64 |  | 6 |
| NCCNc1ncc(C(N)=O)c(Nc2cccc(C(F)(F)F)c2)n1 | 37 | 82 | 29 | 3 | 72 | 40 |  |  | 43 | 27 |
| O=C(O)/C=C/c1cc(Br)c(Br)c(Br)c1Br | 95 |  | 80 | 63 | 106 | 104 |  | 93 |  | 70 |
| COc1cc2nccc(Oc3ccc(NC(=O)Nc4cc(C)on4)c(Cl)c3)c2cc1OC | 1 | -2 | 1 | 2 |  |  | 103 |  | 104 | -1 |
| O=C(NC(NC(=S)Nc1ccc(F)c([N+](=O)[O-])c1)C(Cl)(Cl)Cl)C(c1ccccc1)c1ccccc1 (stereo not given) | 55 | 86 | 74 | 66 | 82 | 82 |  | 90 |  | 89 |
| Nc1nc(Nc2ccc(S(N)(=O)=O)cc2)nn1C(=O)c1c(F)cccc1F | 29 | 66 | 18 | 11 | 102 |  |  |  |  | 40 |
| CC(C)c1nn(-c2c(Cl)cccc2Cl)c2nc(Cc3ccc(OCCO)cc3)[nH]c(=O)c12 | 85 |  | 88 | 36 | 94 | 73 |  | 80 | 89 | 81 |
| O=C(CCCc1ccc(-c2ccccc2F)cc1)Nc1ccc(O)cc1 | 58 | 99 | 88 | 85 | 100 | 88 | 106 | 95 | 92 | 97 |
| Nc1ncnc2[nH]nc(Nc3ccc(F)cc3)c12 | 14 | 31 | 19 | 3 | 90 | 43 | 101 | 75 | 67 | 19 |
| COc1cc2ncnc(Nc3cccc(Cl)c3)c2cc1OC | 12 | 49 | 15 | 1 |  | 65 | 101 | 108 | 80 | 10 |
| c1ccc(-c2cnc(Nc3ccc(OCCN4CCCC4)cc3)s2)cc1 | 19 | 36 | 5 | 4 |  |  |  |  |  | 29 |
| O=C1Nc2ccccc2/C1=C\c1c(Cl)[nH]c2ccccc12 | 48 |  | 55 | 62 |  |  | 121 |  |  |  |
| COc1ccc(-c2cnc3c(-c4ccsc4)cnn3c2)cc1 | 123 | 93 | 91 | 95 | 84 | 91 |  | 91 |  | 98 |
| O=S(=O)(NCCNC/C=C/c1ccc(Br)cc1)c1cccc2cnccc12 |  |  |  | 49 |  | 70 |  |  |  |  |
| O=S(=O)(c1cccc2cnccc12)N1CCCNCC1 |  |  |  |  |  |  |  |  | 80 | 83 |
| NC(=O)Nc1sc(-c2ccc(F)cc2)cc1C(N)=O |  |  |  | 1 | 80 |  | 108 | 92 | 67 | 16 |
| COc1ccc(COc2ccc(Cc3cnc(N)nc3N)cc2OC)cc1 | 77 |  |  |  | 100 | 76 |  |  |  |  |
| COc1cc2c(cc1OC)-c1n[nH]c(Nc3cccc(F)c3)c1C2 |  |  |  | 6 |  | 76 | 103 | 75 | 103 | 6 |
| O=C(Nc1ccc(Cl)cc1)c1ccccc1NCc1ccncc1 |  |  |  | 2 | 77 | 80 |  |  |  | 30 |

| Structure (SMILES) | residual activity [1] [%] | residual activity [2] [%] | residual activity [3] [%] | residual activity [4] [%] | residual activity [5] [%] | residual activity [6] [%] | residual activity [7] [%] | residual activity [8] [%] | residual activity [9] [%] | residual activity [10] [%] |
| --- | --- | --- | --- | --- | --- | --- | --- | --- | --- | --- |
| O=C1NC(=O)C(c2cn(CCCO)c3ncccc23)=C1c1cnccn1 |  |  |  | 70 |  |  |  | 93 |  | 78 |
| COc1ccc(Cl)cc1NC(=O)Nc1cc(C)nc2ccccc12 |  |  |  | 87 |  |  |  | 80 |  | 89 |
| CCOc1nc(NC(=O)Cc2cc(OC)ccc2OC)cc(N)c1C#N |  |  |  | 59 |  |  |  |  |  | 69 |
| CCN1/C(=C/C(C)=O)Sc2ccc(OC)cc21 |  |  |  | 37 |  |  |  |  |  | 49 |
| NC(=O)c1ccc(-c2nc(-c3ccc4c(c3)OCCO4)c(-c3ccccn3)[nH]2)cc1 |  |  |  |  | 96 |  |  |  |  | 83 |
| Cc1cc(C)c(/C=C2\C(=O)Nc3ccccc32)[nH]1 |  |  |  | 8 |  |  | 98 | 100 | 101 | 46 |
| Cn1sc(=O)n(Cc2ccccc2)c1=O |  |  |  | 92 | 83 | 92 | 95 | 72 | 92 | 82 |
| N#C/C(=C1/Nc2ccccc2S1)c1ccnc(NCCc2cccnc2)n1 |  |  |  | 15 |  |  |  |  |  |  |
| N#C/C(=C\c1ccc(O)c(O)c1)C(=O)NCc1ccccc1 |  |  |  | 70 | 77 | 65 |  | 85 |  |  |
| Nc1ncnc2c1cnn2-c1ccccc1 |  |  |  | 82 | 82 | 80 |  | 92 | 95 | 95 |
| Nc1n[nH]c2nc3ccccc3nc12 |  |  |  | 67 |  |  | 123 |  |  | 75 |
| Fc1ccc(-c2nc3n(c2-c2ccncc2)CCS3)cc1 |  |  | 75 | 74 | 138 | 92 |  |  |  | 98 |
| CC(C)[C@H](CO)Nc1nc(Nc2cc(N)cc(Cl)c2)c2ncn(C(C)C)c2n1 |  |  |  | -1 | 91 | 82 |  | 89 | 66 | 9 |
| Oc1cccc(-c2nc(N3CCOCC3)c3oc4ncccc4c3n2)c1 |  |  |  | 57 | 83 | 87 | 122 | 81 | 119 | 99 |
| O=c1cc(N2CCOCC2)oc2c(-c3ccccc3)cccc12 |  |  |  | 74 | 78 | 73 |  |  |  |  |
| O=C1Cc2c([nH]c3ccc(Br)cc23)-c2ccccc2N1 |  |  |  | 1 |  |  |  |  |  | 10 |
| N#Cc1c(NC(=O)c2cccc3ccccc23)sc2c1CCCC2 |  |  |  | 62 |  |  |  |  | 92 | 90 |
| CN(C)S(=O)(=O)c1ccc2c(c1)/C(=C/c1cc3c([nH]1)CCCC3)C(=O)N2 |  |  |  | 0 |  | 88 |  | 81 |  | 3 |
| Nc1nccc(-c2c(-c3ccc(F)cc3)ncn2C2CCNCC2)n1 |  |  |  | 6 |  | 35 |  |  |  | 50 |
